Most compounds without a hit are left out; they make up all but 9.3% or so of the library.
HCMV inh – blocks human cytomegalovirus replication; HFF cells, HCMV-luciferase reporter, 72 h; hits give low values; activity change, negative = inhibition, % at 57.5 µM; actives 4.5% (n = 410,000); in the data active = activity change below about -60%; inconclusive = no clear call, values can overlap the other calls; inactive = above about -39%
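Two compound doses tested in HFFs infected with HCMV-luciferase, MOI 1 PFU/cell, 72 h at 37C. Lysate luminescence read with OneGlo; data normalized against buffer-only and 10uM Salinomycin inhibitor controls.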
VACV Venus inh – inhibitors of vaccinia virus (Venus reporter); Potency, µM (top dose mostly 36.5 µM), without a hit: at the highest dose activity change, negative = inhibition, actives largely listed as inhibitors; AID 720580; actives 0.46% (n = 330,000); Vaccinia virus Venus reporter expression, fluorescence; calls by dose curve; tested in A549 cells; also: potency is read from the fitted curve at half-maximal effect; nearly all actives have a fitted effect of over 30% in size
Sm TGR inh – S. mansoni TGR enzyme inhibition; Q962Y6; purified TGR, DTNB reduction, TNB absorbance 405 nm; Potency, µM (series often up to 114 µM), for the others: top-dose activity change, negative = inhibition, hits mostly inhibitors; actives 3% (n = 360,000); AID 485364; also: potency is read from the fitted curve at half-maximal effect; nearly all actives have a fitted effect of over 60% in size
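First, TGR (20 nM dispensed) and NADPH were mixed with compound. Second, a 15 min room-temperature incubation followed. Third, further NADPH and then DTNB were added to start the reaction. Finally, TNB absorbance was monitored kinetically.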
FMDV inh – foot and mouth disease virus antiviral activity; FMDV antiviral cell-based qHTS; Potency, µM (titrated, usually from 57.9 µM), for the others: at the highest dose activity change, negative = inhibition, hits mostly inhibitors; actives 1.2% (n = 410,000); AID 1159524; calls by dose curve; tested in HEK293T cells; also: read-out not given here; potency is read from the fitted curve at half-maximal effect; nearly all actives have a fitted effect of over 45% in size
HCV inh – blocks hepatitis C virus | Huh7.5.1 HCVcc-Cre infection, luciferase reporter, 44 h | Potency, µM (series often up to 41.8 µM), without a hit: at the top dose activity change, negative = inhibition, most hits filed as inhibitors | actives 3.4% (n = 340,000) | AID 651820; also: potency is read from the fitted curve at half-maximal effect
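Reporter virus HCVcc-Cre (~0.5 moi) infects cells exposed to compound; seeding density 1,000 cells/well with 4 h settling beforehand. Luminescence, 15 sec read, taken 44 h post-infection following a 15 min RT substrate incubation.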
VACV mCherry inh – vaccinia inhibition (mCherry reporter) | Vaccinia virus mCherry reporter infection, fluorescence | Potency, µM (titrated, usually from 36.5 µM), inactives show at the highest dose activity change, negative = inhibition, hits mostly inhibitors | actives 0.63% (n = 310,000) | AID 720579; calls by dose curve; tested in A549 cells; also: potency is read from the fitted curve at half-maximal effect; nearly all actives have a fitted effect of over 35% in size
Active calls of the source: *; i = inactive; ? = inconclusive; / = no result given; [ ] = dose if it differs, or a comment. Unless noted, calls follow the shape of the dose curve; as a rule, active = well fitted curve in the direction sought with a large enough effect; inconclusive = small, poorly fitted or top-dose-only effect, or another doubt; inactive = no such curve, though single readings can be large; an effect the other way counts as inactive or inconclusive. % is scaled to controls: 0 for no effect and ±100 for the full control effect.

SMILES	HCMV inh	VACV Venus inh	Sm TGR inh	FMDV inh	HCV inh	VACV mCherry inh
O=C1C([N+](=O)[O-])=C(O)c2cccc3cccc1c23	/	/	40µM*	/	/	/
CCc1ccc(CN2CCC(n3nccc3NC(=O)c3ccccc3Cl)CC2)cc1	-10	-23%	0%	32µM*	?	-27%
Cc1ccc(/C=N/NC(=O)NC2CCCCC2)o1	-10	-12%	-9%	-8%	-16%	?
COc1cccc(Cl)c1NC(=O)N1CCN(c2ccnc3cc(Cl)ccc23)CC1	?	/	14%	-24%	?	/
S=C(NN=C1C2CC3CC(C2)CC1C3)Nc1ccccc1	-25	-7%	-8%	58%	13%	i
O=C(NCc1ccccc1)N1CCOCC1	0	/	14%	-5%	9%	/
CC(C)c1onc(C(=O)N2CCN(C(c3ccccc3)c3ccccc3)CC2)c1[N+](=O)[O-]	-98*	/	3%	-19%	?	/
COc1ccc(C(C)=O)cc1COC(=O)CNC(=O)C1CCCCC1	-15	-1%	/	10%	2%	i
CC(=O)c1ccc(C(=O)N2CCCC(C(=O)c3ccc(Cl)cc3)C2)s1 (stereo not given)	11	/	0%	0%	-7%	/
CCCCCCCCCCCCCCCC(=O)OCC(NC(=O)C(Cl)Cl)C(O)c1ccc([N+](=O)[O-])cc1 (stereo not given)	-9	/	/	/	/	/
CCOc1cc(S(=O)(=O)n2cc(-c3ccc(F)cc3)c(N)n2)cc(OCC)c1OCC	19	?	-1%	?	6.3µM*	/
COc1ccccc1CNC(=O)C(=O)NCC(c1ccco1)S(=O)(=O)c1cccs1 (stereo not given)	-3	-8%	8.9µM*	-17%	/	-4%
CC(=O)c1sc(NC(=O)C2CC(=O)N(Cc3ccco3)C2)nc1-c1ccccc1 (stereo not given)	-14	-10%	-17%	-25%	1%	-27%
OCC1(CCCc2ccccc2)CCN(C2CCC2)CC1	-12	/	-25%	-19%	3%	/
CCOc1ccc(CCNC(=O)c2cnc3sc(N4CCCCCC4)nn3c2=O)cc1	21	?	0%	?	/	-8%
O=C(O)C/C=C(\NC(=O)OCc1ccccc1)C(=O)OCc1ccccc1	32	-2%	16µM*	32%	2%	-14%
Cc1ccc2c(c1)N(C(=O)CSc1nncn1C)C(C)(C)c1ssc(=S)c1-2	7	?	1%	0%	10µM*	/
CCOC(=O)[C@]12Cc3ccccc3[C@H]1N(Cc1ccccc1)C(=O)c1cc(F)c(F)cc12	?	-13%	/	25µM*	/	-15%
COC(=O)c1c(N)n(-c2ccc(N3CCOCC3)cc2)c2nc3ccccc3nc12	/	/	0%[11.4 µM]	/	/	/
Cc1ccc2[nH]c3c(c2c1)CN(C(=O)CN1CCCCC1)CC3	50	/	-10%	-24%	?	/
O=C1NC(=S)N(c2ccc(F)cc2)C(=O)/C1=C/c1ccco1	/	/	32µM*	/	/	/
C=C[C@]1(C)C=C2C(=O)[C@@]3(O)OC(=O)[C@@]4(CCCC(C)(C)[C@H]34)[C@@]2(O)CC1	-101*	10µM*	/	2.8µM*	/	8.9µM*
C/C(CCc1oc2ccc(Br)cc2c1-c1ccc(C)o1)=N/O	-39	-20%	40µM*	?	?	-5%
Cc1ccc(S(=O)(=O)Nc2ccc(-c3cn4ccc(C)cc4n3)cc2)cc1	?	/	-5%	12%	?	/
CCOC(=O)c1c(-c2ccccc2)oc2ccc(OC(C)C(=O)O)cc12 (stereo not given)	-26	8%	1%	-14%	11%	i
SMILES	HCMV inh	VACV Venus inh	Sm TGR inh	FMDV inh	HCV inh	VACV mCherry inh
CC1(O)CCC2C3CCC4=CC(=O)CCC4(C)C34OC4CC21C (stereo not given)	-18	-11%	/	-11%	-3%	i
COc1ccc(N2C(=O)/C(=C/c3cc(C)n(-c4ccc(C)cn4)c3C)C(=O)NC2=S)c(OC)c1	27	/	?	32µM*	10%	/
O=C(CSc1ncc2c(n1)-c1cc(Cl)ccc1N(Cc1ccccc1)S2(=O)=O)Nc1ccc(F)cc1F	-98*	-27%	-26%	?	/	-14%
CC(C)NS(=O)(=O)c1ccc(CCC(=O)NCc2ccc3c(c2)OCO3)cc1	9	-15%	-22%	/	23%	-10%
O=C(Nc1ccc(Cl)cc1)c1csc(C(O)c2cccc(OC(F)(F)F)c2)n1 (stereo not given)	-36	/	/	/	/	/
Cc1cccc(C(=O)NC(C)C(c2cccs2)N2CCOCC2)c1 (stereo not given)	0	-6%	1%	-17%	4%	i
CC(C)NC(=O)COC(=O)/C=C/c1ccco1	2	-11%	50µM*	14%	11%	-13%
CCCOc1ccc(C(=O)NNC(=S)NC(=O)c2cc(-c3ccc(Cl)cc3)nc3ccccc23)cc1	-31	-12%	1%	6%	16µM*	-20%
O=C(NCc1ccc(F)cc1)C1CC(=O)N(Cc2ccco2)C1 (stereo not given)	14	-2%	40µM*	-1%	10%	i
Cc1ccc(NC(=S)NCCc2ccc(S(N)(=O)=O)cc2)cc1C	-39	-9%	?	-21%	?	-9%
CC(=O)N1CCc2cc(S(=O)(=O)NC3CCCc4ccccc43)ccc21 (stereo not given)	-64*	-29%	-3%	?	?	?
C[C@]12CC[C@H]3C(CCC4(O)CC(O)CC[C@]34C=O)C1=CC[C@H]2c1ccc(=O)oc1 (stereo not given in full)	-99*	/	-1%	-6%	-17%	/
CCOC(=O)c1c(C)[nH]c(C)c1C(=O)COC(=O)/C=C/c1ccco1	70	-14%	32µM*	-19%	-1%	-13%
COc1ccc(/C=N\Nc2ccc([N+](=O)[O-])cc2[N+](=O)[O-])c(C(=O)O)c1OC	-27	/	8.9µM*	-12%	1%	/
CN(C)C1C(=O)C(C(N)=O)=C(O)[C@@]2(O)C(=O)C3=C(O)c4c(O)cccc4[C@@](C)(O)C3CC12 (stereo not given in full)	/	-17%	/	9%	/	-16%
CCN(c1ccccc1)c1cc2ccccc2c(=O)[nH]1	-64*	-15%	-10%	2%	-18%	-26%
COc1ccc(N2CCN(C(=O)CCNS(=O)(=O)c3cccs3)CC2)cc1	-34	13µM*	0%	/	-14%	?
Cc1ccc(S(=O)(=O)NC(CC(C)C)C(=O)N2CCOCCOCCOCC2)cc1 (stereo not given)	34	-8%	-12%	-1%	-4%	-5%
O=C1CSc2ccc(C(=O)N3CCCCC3)cc2N1	-68*	-9%	/	-16%	/	i
O=C1c2ccccc2C(=O)C1c1ccc(Cl)cc1	41	-7%	-17%	9%	/	-15%
CC(C(=O)NC(c1ccccc1)c1ccccc1)N1CCOCC1 (stereo not given)	3	-3%	-4%	44%	8%	-1%
Cn1c(-c2ccccc2[N+](=O)[O-])[n+](C)c2ccccc21	-16	/	15%	-3%	-5%	/
CC(CN1CCN(C)CC1)OC(=O)c1ccc(Cl)cc1 (stereo not given)	?	-11%	0%	22%	?	-9%
O=C(NCc1ccccc1F)C(=O)NCC(c1ccco1)S(=O)(=O)c1cccs1 (stereo not given)	7	-18%	13µM*	-13%	/	-11%

Screening results as filed in PubChem BioAssay.
